The campaign covered roughly 290,000 compounds. About 1,800 (0.62%) were called active. This is one part of a sample in which actives are shown more often than they occur. Values without a mark were called inactive. Cut-off read from the data, not from the text of the source: active = inhibition above about 50%; inactive = the rest.
Assay: NOD2 signaling inhibitors, cell-based, luminescence, uHTS, HEK293 (AID 1566)
Conditions: HEK293 NOD2/NF-kB luciferase reporter, at 4 µM, stronger effect = higher value

Row | Structure (SMILES) | inhibition
1 | COC(=O)c1nc(-c2ccc3c(n2)C(=O)C(N)=C(OC)C3=O)c(N)c(-c2ccc(OC)c(OC)c2O)c1C | 57.2% (active)
2 | N=C1C(c2ccccc2)=C(O)CN1Cc1ccco1 | 8.2%
3 | CCCC1COC(Cn2cncn2)(c2ccc(Cl)cc2Cl)O1 (stereo not given) | 5.9%
4 | CC(Cc1ccsc1)NCc1cn[nH]c1-c1ccc(F)cc1F (stereo not given) | 10.2%
5 | CC(=O)Nc1cc(C(=O)N2CCC3(CC2)OCCO3)ccc1S(=O)(=O)c1ccc(Cl)cc1 | 6.8%
6 | CCc1ccc(OCC(=O)N2CCN(Cc3ccc4c(c3)OCO4)CC2)cc1 | -4.3%
7 | O=C(NCc1cccnc1)Nc1ccc([N+](=O)[O-])cc1 | -1.2%
8 | CC12CC[C@H]3[C@@H](CCC4(O)C[C@H](O)CCC34/C=N/NC(=O)c3ccccc3O)C1(O)CCC2C1=CC(=O)OC1 (stereo not given in full) | 17.2%
9 | CC(C)CCOP(N)(=O)Oc1ccccc1 (stereo not given) | -6.2%
10 | CC(=O)OC1CC[C@]2(C#N)[C@H]3CC[C@]4(C)[C@H](C5C=CC(=O)O5)CCC4(O)C3CCC2(O)C1 (stereo not given in full) | 75% (active)
11 | O=C(c1cc(C(=O)NCc2ccccc2)c(=O)n(Cc2ccccc2)c1)c1cc(Br)ccc1O | 2.5%
12 | Cc1ccc(CN2CCN(CC(=O)N3CCC4(CC3)OCCO4)C2=O)cc1 | -1.6%
13 | CC(C(=O)c1ccc(Cl)cc1Cl)n1cncn1 (stereo not given) | -37.6%
14 | FC(F)(F)c1cccc(C2NCc3ccccc3-n3cccc32)c1 (stereo not given) | 9.8%
15 | CC(C)CNP(=S)(c1ccccc1)C(C)(C)C (stereo not given) | 10.7%
16 | Cc1nc2ccc(Cl)cc2c(=O)n1-c1cccc(Cl)c1 | -2.1%
17 | CC(C)c1oc(=O)cc2c1[C@@H](O)[C@H]1OC(=O)[C@@]3(C)CC[C@@H](O)[C@@]2(C)C13 (stereo not given in full) | 20%
18 | CC(=O)Nc1cc(C(=O)N2CCC3(CC2)OCCO3)ccc1S(=O)(=O)c1ccc(C)cc1 | 52.9% (active)
19 | O=C(Cn1nc(Cc2cccnc2)c2ccccc2c1=O)N1CCC2(CC1)OCCO2 | 20.3%
20 | Cc1ccc2cccc(OC(=O)N(C)c3ccccc3)c2n1 | 5.1%
21 | COc1ccc(-c2cc(=NCCCCCC(=O)O)c3cc(C)ccc3o2)cc1 | -4.2%
22 | C[n+]1c2ccccc2nc2ccc(NCCO)cc21 | 41.7%
23 | C[C@H]1O[C@@H](O[C@H]2[C@@H](O)C[C@H](O[C@H]3[C@@H](O)C[C@H](O[C@H]4CC[C@@]5(C)[C@H](CC[C@@H]6[C@@H]5CC[C@]5(C)[C@@H](C7=CC(=O)OC7)CC[C@]65O)C4)O[C@@H]3C)O[C@@H]2C)C[C@H](O)[C@@H]1O | 73.9% (active)
24 | CCOC(=O)C1=CC(=C2C(=O)N(CC)C(=S)N(CC)C2=O)c2ccccc2O1 | 18.1%

Row | Structure (SMILES) | inhibition
25 | CCNC(=O)[C@H]1O[C@@H](n2cnc3c(N)ncnc32)[C@H](O)[C@@H]1O | -24.1%
26 | Cc1oc(-c2cccs2)nc1CSCC(=O)N1CCC2(CC1)OCCO2 | 57.1% (active)
27 | NC(=S)c1cn(C2OC(CO)C(O)C2O)c2ncnc(N)c12 (stereo not given) | 69.1% (active)
28 | CC1CCCN(c2ccc(C(=O)N3CCC4(CC3)OCCO4)cc2[N+](=O)[O-])C1 (stereo not given) | 15.8%
29 | O=c1[nH]c(=O)n(CCC2=CCCCC2)c(O)c1/C=N/Nc1cccc2ccccc12 | 33.9%
30 | O=C(c1ccc(N2CCCCC2)c([N+](=O)[O-])c1)N1CCC2(CC1)OCCO2 | 9.1%
31 | CCOc1ccc(-c2cc(C)[n+](CCc3ccc(OC)c(OC)c3)c(-c3ccc(OCC)cc3)c2)cc1 | 58.6% (active)
32 | COC(=O)C(C)NC(=S)N1CC2C[C@@H](C1)Cn1c2cccc1=O (stereo not given in full) | 14.9%
33 | Cn1ncnc2c(=O)n(C)c(=O)nc1-2 | 45.4%
34 | CNc1ccc2nc3ccccc3[n+](C)c2c1 | 54.7% (active)
35 | COc1ccc(-c2nc(CSCC(=O)N3CCC4(CC3)OCCO4)c(C)o2)cc1OC | -11.2%
36 | C=C(CC1CC(O)[C@]2(C)OC3CC4OC5C[C@]6(C)O[C@]7(C)CCC8OC9C[C@]%10(C)OC%11C(C)=CC(=O)OC%11CC%10OC9C[C@@H](C)C8OC7CC6O[C@]5(C)C/C=C\C4OC3CC2O1)C(=O)O (stereo not given in full) | 12.8%
37 | O=C(Cn1cc(C(=O)c2ccccc2F)c2ccccc21)NC1CC1 | 13.6%
38 | Cc1nn(Cc2ccccc2Cl)c(C)c1C(=O)NC1CCCc2ccccc21 (stereo not given) | 20.5%
39 | CCOc1ccc(-c2cc(C)[n+](CCN3CCOCC3)c(-c3ccc(OCC)cc3)c2)cc1 | 21.6%
40 | CCn1nc(-c2cccs2)nc2c(=O)n(C)c(=O)nc1-2 | 72.1% (active)
41 | C=C(C=O)C[C@@H]1C[C@H](O)C2OC3C[C@]4(C)OC5/C=C\CC6OC7C(CC=CCC6OC5CCCC4OC3CC2O1)OC1CC2OC3CC(=O)OC3C[C@@H](C)C[C@@]2(C)OC1C[C@@H]7C (stereo not given in full) | 58.2% (active)
42 | Cc1c(C(=O)N2CCC3(CC2)OCCO3)oc2ccc(S(=O)(=O)N3CCOCC3)cc12 | 9.5%
43 | CCOc1ccc(N=Cc2c(O)n(Cc3ccccc3)c(=S)[nH]c2=O)cc1 | 8.4%
44 | C=CCn1c(O)c(/C(C)=N/NC(=S)Nc2ccccc2)c(=O)[nH]c1=O | 10.8%
45 | COc1ccccc1/C=C1\C(=O)NC(=S)N(c2ccccc2)C1=O | 11.6%
46 | CCCCn1c(O)c(C(C)=NCCN2CCOCC2)c(=O)[nH]c1=O | 2.3%
47 | CN(C)C(=O)Oc1ccc2c(c1)O/C(=C\c1ccc(Cl)cc1)C2=O | -16.2%
48 | C=C(CO)CC1CC(O)[C@]2(C)OC3CC4OC5C[C@]6(C)O[C@]7(C)CCC8OC9C[C@]%10(C)OC%11C(C)=CC(=O)OC%11CC%10OC9C[C@@H](C)C8OC7CC6O[C@]5(C)C/C=C\C4OC3CC2O1 (stereo not given in full) | 4.7%

Row | Structure (SMILES) | inhibition
49 | Cc1[nH]c2ccc(OC(F)(F)F)cc2c1CCNCc1ccc(Cl)cc1 | 2.1%
50 | C[C@H]1[C@H](OC(=O)CCC(=O)NCc2ccc(C(=O)O)cc2)O[C@@H]2O[C@@]3(C)CC[C@H]4[C@H](C)CC[C@@H]1C24OO3 | 26.4%
51 | COCCN1C(=O)NC(=O)/C(=C\c2ccc(Br)cc2)C1=O | 0.7%
52 | C=CCn1c(O)c(C(C)=NC2CC2)c(=O)[nH]c1=O | 4.6%
53 | Cc1ccc(N2C(=O)NC(=O)/C(=C\c3ccc([N+](=O)[O-])o3)C2=O)cc1 | 10.6%
54 | CN1CC(C(=O)c2ccc([N+](=O)[O-])cc2)C(c2ccc(Cl)cc2)C1 (stereo not given) | 16.2%
55 | COc1cc2c(cc1OC)C(C(=O)N(C)C1CCCCC1)C1CCCCN1C2=O (stereo not given) | 9.9%
56 | CCOc1ccc(-n2c(-c3cccs3)nc3ccccc3c2=O)cc1 | 21.3%
57 | CCOc1ccc(N2C(=O)NC(=O)/C(=C/c3cnc(SC)nc3)C2=O)cc1 | 3%
58 | CC1C(OC(=O)CCC(=O)NC(C)(C)CO)O[C@H]2OC3(C)CC[C@H]4[C@H](C)CCC1C24OO3 (stereo not given in full) | 64.5% (active)
59 | O=c1[nH]c(=O)n(CCC2=CCCCC2)c(O)c1/C=N/Nc1ccccc1 | 15.6%
60 | COc1ccc(CNCCc2ccc(Cl)cc2Cl)cc1 | -27.6%
61 | Clc1ccccc1NC1=NCCCS1 | -11.5%
62 | CC1(c2ccc(Cl)cc2Cl)OCC(Cn2cncn2)O1 (stereo not given) | 60.3% (active)
63 | O=C(COc1ccc2ccc(=O)oc2c1)N1C[C@H]2C[C@@H](C1)c1cccc(=O)n1C2 | -2.7%
64 | COc1ccc(C(=O)N/N=C/C23CC[C@@H](O)CC2(O)CC[C@@H]2[C@@H]3CCC3(C)C(C4=CC(=O)OC4)CCC23O)cc1 (stereo not given in full) | 27.3%
65 | O=C(c1ccc(N2CCCCCC2)c([N+](=O)[O-])c1)N1CCC2(CC1)OCCO2 | 73.2% (active)
66 | O=c1c2ccccc2nc(/C=C/c2ccc(O)cc2)n1-c1ccccc1O | -2.5%
67 | O=C(Nc1ccc(OC(=O)N2CCCCC2)cc1)N1CCOCC1 | 62.5% (active)
68 | Cc1cccc(-n2c(O)c(C=NCCN3CCNCC3)c(=O)[nH]c2=S)c1 | -4.3%
69 | CC12CC[C@H]3[C@@H](CCC4(O)C[C@H](O)CCC34/C=N/NC(=O)c3ccccc3Cl)C1(O)CCC2C1=CC(=O)OC1 (stereo not given in full) | 25.4%
70 | CCOc1ccc(-c2cc(C)[n+](CCO)c(-c3ccc(OCC)cc3)c2)cc1 | 0.3%
71 | O=c1cc(CN2CCNCC2)nc2sccn12 | 8.2%
72 | O=C(Nc1ccc(OC(=O)N2CCCC2)cc1)N1CCOCC1 | 12.5%

Row | Structure (SMILES) | inhibition
73 | Cc1c(C(=O)Nc2ccccc2)cc(-c2ccccc2)n1CCCN1CCOCC1 | 8.6%
74 | COc1cc(N2CCOCC2)ccc1/C=C1\C(=O)NC(=O)N(C2CCCCC2)C1=O | 12%
75 | O=C(Nc1cccc(OC(=O)N2CCCCC2)c1)N1CCOCC1 | -0.1%
76 | C[C@@H]1CC[C@H]2[C@@H](C)C(=O)O[C@@H]3O[C@@]4(C)CC[C@@H]1[C@]32OO4 | 9%
77 | C[C@H]1O[C@@H](OC2CC[C@]3(C=O)[C@H]4CC[C@]5(C)[C@@H](C6=CC(=O)OC6)CC[C@]5(O)[C@@H]4CC[C@]3(O)C2)CC2OC(C)(C)OC21 (stereo not given in full) | 73% (active)
78 | O=[N+]([O-])c1ccccc1CN1CC=C(c2ccc(F)cc2)CC1 | -15.5%
79 | COc1ccc(C2=NS(=O)(=O)N(C)C(C(=O)N3CCC4(CC3)OCCO4)=C2)cc1OC | 8.1%
80 | CCCCn1c(=O)c(C(=O)Nc2ccccc2N)c(O)c2ccccc21 | 2.4%
81 | CCCCNS(=O)(=O)c1ccc(OCC(=O)N2CCN(Cc3ccc4c(c3)OCO4)CC2)cc1 | 51.1% (active)
82 | CCC(=O)Nc1cc(C(=O)N2CCC3(CC2)OCCO3)ccc1S(=O)(=O)c1ccc(C)cc1 | 0.8%
83 | Cc1ccsc1-c1nc(CSCC(=O)N2CCC3(CC2)OCCO3)c(C)o1 | 11.3%
84 | CC(C)c1oc(=O)cc2c1[C@@H](O)[C@H]1OC(=O)[C@@]3(C)C[C@@H](O)[C@@H](O)[C@@]2(C)C13 (stereo not given in full) | 64.6% (active)
85 | Cn1cccc1CN1CCN(C(=O)COc2ccccc2)CC1 | 16.7%
86 | Nc1cc2nc3ccccc3nc2cc1N | -1.6%
87 | CCn1c(O)c(C=Nc2ccc(N3CCOCC3)cc2)c(=O)n(CC)c1=S | 22.7%
88 | CCCNS(=O)(=O)c1ccc(OCC(=O)N2CCN(Cc3ccc4c(c3)OCO4)CC2)cc1 | 20.9%
89 | CC12CC[C@H]3[C@@H](CCC4(O)C[C@H](O)CCC34/C=N/NC(=O)c3ccc(O)cc3)C1(O)CCC2C1=CC(=O)OC1 (stereo not given in full) | 9.1%
90 | O=C(CCNC(=O)N1C[C@H]2C[C@@H](C1)c1cccc(=O)n1C2)Nc1cccc(Cl)c1 | 13.1%
91 | CC(Cc1ccccc1)NC(=O)Cc1ccc([N+](=O)[O-])cc1 (stereo not given) | 4.1%
92 | CCOc1cccc(=NC2CCCCC2)c2c(C)n(C)c(C)c12 | 27%
93 | COc1ccc2[nH]c(C)c(CCNCc3cc(OC)c(OC)c(OC)c3)c2c1 | 6.9%
94 | COc1ccc(CNCCc2c(C)[nH]c3ccc(OC(F)(F)F)cc23)c(OC)c1 | 57.8% (active)
95 | C[C@H]1C[C@@H](C)C(=O)[C@@H]([C@H](O)CC2CC(=O)NC(=O)C2)C1 | 73% (active)

Reference: PubChem BioAssay AID1566 (Sanford-Burnham Center for Chemical Genomics, 2009)
